Values joined by “and” are separate entries in the source; they are usually repeats but may differ in a detail not shown here. Equal entries are not always repeated. Inconclusive results are not listed. Active and inactive are the calls of the source. Unless noted, calls follow the shape of the dose curve; as a rule, active = well fitted curve in the direction sought with a large enough effect; inconclusive = small, poorly fitted or top-dose-only effect, or another doubt; inactive = no such curve, though single readings can be large; an effect the other way counts as inactive or inconclusive.
Legend:
[1] = target: Cytochrome P450 2C9 (Homo sapiens) (UniProt P11712); assay: Cytochrome P450 family 2 subfamily C member 9 (CYP2C9) small molecule antagonists: luciferase biochemical (cell-free) qHTS assay (AID 1645842; active = well fitted curve in the direction sought with a large enough effect in the repeat runs; an effect the other way counts as inactive or inconclusive; also: nearly all actives have a fitted effect of over 55% in size; also: potency is read from the fitted curve at half-maximal effect)
In short: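 Luminescence, after 20 min with luciferin detection reagent, reflected CYP2C9 turnover during a 1 h NADPH-driven reaction at 37C. Enzyme-substrate mix contained 0.4% bovine serum albumin and was preincubated with compound 10 min at room temperature.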

[2] = Cytotoxicity counterscreen for inhibitors of SARS-CoV-2 cell entry (AID 1645845; calls by dose curve; also: nearly all actives have a fitted effect of over 50% in size)
In short: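 48 h compound treatment (after 1 h preincubation), HEK293-ACE2 cells, 37 C/5% CO2; ATP luminescence endpoint; normalized to cell wells and media blanks.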

[3] = Primary qHTS to identify inhibitors of SARS-CoV-2 cell entry (AID 1645846; calls by dose curve; also: nearly all actives have a fitted effect of over 45% in size); details: activity change, negative = inhibition: at 57.1 µM (top of the series) unless noted
In short: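 HEK293-ACE2 (Expi293F, stable hACE2), 1500 cells/well, o/n 37C; cpd 23 nL pin, 1 h; MLV-PP w/ SARS-CoV-2-S (Wuhan-Hu-1, Δ19 C-term); 48 h 37C; Bright-Glo luminescence; normalized vs S-PP and bald PP.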

[4] = Primary qHTS for inhibitors of nuclear receptor binding SET domain protein 2 (NSD2) in an isogenic RCH-ACV NSD2 p.E1099K mutant (9B) (AID 1645876); also: nearly all actives have a fitted effect of over 70% in size; also: potency is read from the fitted curve at half-maximal effect
[5] = Primary qHTS for inhibitors of nuclear receptor binding SET domain protein 2 (NSD2) in an RCH-ACV wild type WT cells (2C) (AID 1645877); also: nearly all actives have a fitted effect of over 70% in size; also: potency is read from the fitted curve at half-maximal effect
[6] = target: Glutathione peroxidase 1 (Homo sapiens) (UniProt P07203); assay: Primary qHTS Assay for Inhibitors of Recombinant Selenoprotein Glutathione Peroxidase 1 (GPX1) (AID 1845191); also: nearly all actives have a fitted effect of over 65% in size; also: potency is read from the fitted curve at half-maximal effect
In short: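 10 nM GPX1 + cpd, 30 min RT; start w/ 1 mM GSH, 0.5 mM cumene hydroperoxide, 0.5 mM NADPH, 100 nM GR, 0.01% BSA; buffer 50 mM Tris-HCl pH 7.5, 2 mM EDTA, 150 mM NaCl; Fl 340/450, 0 & 15 min.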

Papain (Carica papaya) = Papain (Carica papaya) (UniProt P00784); assay: Primary qHTS assay for inhibitors of the protease papain (AID 1645873);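 also: papain turnover of Z-FR-AMC read as the AMC fluorescence gain over 10 min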
[7] = target: Metallo-beta-lactamase type 2 (Klebsiella pneumoniae) (UniProt C7C422); assay: qHTS to identify inhibitors of the New Delhi Metallo-beta-lactamase (NDM): assay validation screen against the NCATS LOPAC Collection (AID 1794843);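 also: nitrocefin turnover by NDM-1 measured as 485 nm absorbance at plateau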
In short: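 NDM-1 at 2 nM final in 50 mM HEPES pH 7.0, 1 uM ZnSO4, 0.01% Tween20, preincubated with LOPAC compounds pinned in DMSO; 50 uM nitrocefin (stock) added. Hydrolysis read as absorbance at 485 nm in the plateau phase.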

[8] = target: Cytochrome P450 3A4 (Homo sapiens) (UniProt P08684); assay: Cytochrome P450 family 3 subfamily A member 4 (CYP3A4) small molecule antagonists: luciferase qHTS assay (AID 1645841; active = well fitted curve in the direction sought with a large enough effect in the repeat runs; an effect the other way counts as inactive or inconclusive; also: nearly all actives have a fitted effect of over 45% in size; also: potency is read from the fitted curve at half-maximal effect)
In short: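 Luminescent CYP3A4 activity readout: compounds plus enzyme-substrate mix 10 min at room temperature, reaction started with NADPH regenerating system for 1 h, stopped with detection reagent, read after 20 min. Ketoconazole served as control.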

[9] = target: Cytochrome P450 2D6 (Homo sapiens) (UniProt P10635); assay: Cytochrome P450 family 2 subfamily D member 6 (CYP2D6) small molecule antagonists: luciferase biochemical (cell-free) qHTS assay (AID 1645840; active = well fitted curve in the direction sought with a large enough effect in the repeat runs; an effect the other way counts as inactive or inconclusive; also: nearly all actives have a fitted effect of over 55% in size; also: potency is read from the fitted curve at half-maximal effect)
In short: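 P450-Glo luminescent screen: recombinant CYP2D6 enzyme–proluciferin substrate mix preincubated with compound 10 min at room temperature, then NADPH regeneration added for 1 h at room temperature. Detection reagent added for 20 min; luciferin light read as relative luminescence units.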

[10] = target: N-terminal Xaa-Pro-Lys N-methyltransferase 1 (Homo sapiens) (UniProt Q9BV86); assay: Confirmatory qHTS for Inhibitors of N-terminal methyltransferase 1 (NTMT1): MTaseGlo Assay (AID 1645874);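 also: luminescence from SAH made as NTMT1 methylates SPKRIA peptide using SAM; nearly all actives have a fitted effect of over 65% in size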
In short: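 NTMT1 (125 nM) preincubated 15 min with compound and 100 uM SAM, then 1 uM SPKRIA peptide added for 30 min at room temperature. SAH detected by MTase-Glo luminescence; normalized to no-enzyme and DMSO controls, fitted to 4-parameter Hill.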

Papain (Carica papaya), sequence (P00784 whole entry, looked up): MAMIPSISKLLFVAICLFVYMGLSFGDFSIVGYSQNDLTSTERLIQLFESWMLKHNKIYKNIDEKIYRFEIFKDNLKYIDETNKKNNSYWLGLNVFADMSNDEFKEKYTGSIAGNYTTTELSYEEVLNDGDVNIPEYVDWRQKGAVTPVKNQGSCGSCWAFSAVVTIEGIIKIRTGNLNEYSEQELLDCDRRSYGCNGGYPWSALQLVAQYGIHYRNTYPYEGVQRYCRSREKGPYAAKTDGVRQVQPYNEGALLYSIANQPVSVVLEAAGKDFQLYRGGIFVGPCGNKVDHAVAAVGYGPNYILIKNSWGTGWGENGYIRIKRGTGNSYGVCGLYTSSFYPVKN
Glutathione peroxidase 1 (Homo sapiens), sequence (P07203 whole entry, looked up): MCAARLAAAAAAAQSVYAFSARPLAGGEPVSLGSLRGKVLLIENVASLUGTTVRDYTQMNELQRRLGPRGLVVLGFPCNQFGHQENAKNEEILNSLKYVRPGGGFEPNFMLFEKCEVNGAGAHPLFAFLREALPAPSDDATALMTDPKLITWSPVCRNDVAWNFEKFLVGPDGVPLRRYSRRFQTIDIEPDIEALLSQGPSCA
Metallo-beta-lactamase type 2 (Klebsiella pneumoniae), sequence (C7C422 whole entry, looked up): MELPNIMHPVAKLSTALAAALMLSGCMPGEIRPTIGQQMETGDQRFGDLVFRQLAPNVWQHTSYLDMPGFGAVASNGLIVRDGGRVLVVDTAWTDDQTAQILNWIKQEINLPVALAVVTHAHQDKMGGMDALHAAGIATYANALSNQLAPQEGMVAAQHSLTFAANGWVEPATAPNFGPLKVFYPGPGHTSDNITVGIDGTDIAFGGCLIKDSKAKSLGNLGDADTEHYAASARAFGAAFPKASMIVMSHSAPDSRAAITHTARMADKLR
Cytochrome P450 3A4 (Homo sapiens), sequence (P08684 whole entry, looked up): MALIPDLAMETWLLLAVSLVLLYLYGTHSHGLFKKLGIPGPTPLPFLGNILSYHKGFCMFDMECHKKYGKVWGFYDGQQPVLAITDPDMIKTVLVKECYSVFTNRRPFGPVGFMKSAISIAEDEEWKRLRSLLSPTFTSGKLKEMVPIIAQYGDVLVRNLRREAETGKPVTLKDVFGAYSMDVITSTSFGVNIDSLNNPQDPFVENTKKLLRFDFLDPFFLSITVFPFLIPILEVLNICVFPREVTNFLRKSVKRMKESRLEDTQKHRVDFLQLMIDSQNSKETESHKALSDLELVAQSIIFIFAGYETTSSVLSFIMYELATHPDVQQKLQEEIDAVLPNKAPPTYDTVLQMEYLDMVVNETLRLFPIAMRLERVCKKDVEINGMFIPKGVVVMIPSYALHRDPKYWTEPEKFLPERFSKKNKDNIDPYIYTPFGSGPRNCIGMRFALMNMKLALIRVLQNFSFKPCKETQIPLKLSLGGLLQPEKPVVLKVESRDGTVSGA
Cytochrome P450 2C9 (Homo sapiens), sequence (P11712 whole entry, looked up): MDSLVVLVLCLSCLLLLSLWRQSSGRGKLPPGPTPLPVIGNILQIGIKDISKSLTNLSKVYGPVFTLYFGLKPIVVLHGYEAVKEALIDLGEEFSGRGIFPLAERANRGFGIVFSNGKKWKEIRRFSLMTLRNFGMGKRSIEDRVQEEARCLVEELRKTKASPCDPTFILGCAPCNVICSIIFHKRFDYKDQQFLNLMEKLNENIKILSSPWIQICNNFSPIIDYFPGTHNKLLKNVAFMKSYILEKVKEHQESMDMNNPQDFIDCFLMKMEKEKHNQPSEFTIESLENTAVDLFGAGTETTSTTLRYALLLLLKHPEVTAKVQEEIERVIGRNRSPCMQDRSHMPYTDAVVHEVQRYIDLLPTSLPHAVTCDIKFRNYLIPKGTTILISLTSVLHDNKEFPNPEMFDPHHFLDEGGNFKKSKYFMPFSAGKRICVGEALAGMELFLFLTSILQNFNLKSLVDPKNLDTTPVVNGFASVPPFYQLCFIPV
Cytochrome P450 2D6 (Homo sapiens), sequence (P10635 whole entry, looked up): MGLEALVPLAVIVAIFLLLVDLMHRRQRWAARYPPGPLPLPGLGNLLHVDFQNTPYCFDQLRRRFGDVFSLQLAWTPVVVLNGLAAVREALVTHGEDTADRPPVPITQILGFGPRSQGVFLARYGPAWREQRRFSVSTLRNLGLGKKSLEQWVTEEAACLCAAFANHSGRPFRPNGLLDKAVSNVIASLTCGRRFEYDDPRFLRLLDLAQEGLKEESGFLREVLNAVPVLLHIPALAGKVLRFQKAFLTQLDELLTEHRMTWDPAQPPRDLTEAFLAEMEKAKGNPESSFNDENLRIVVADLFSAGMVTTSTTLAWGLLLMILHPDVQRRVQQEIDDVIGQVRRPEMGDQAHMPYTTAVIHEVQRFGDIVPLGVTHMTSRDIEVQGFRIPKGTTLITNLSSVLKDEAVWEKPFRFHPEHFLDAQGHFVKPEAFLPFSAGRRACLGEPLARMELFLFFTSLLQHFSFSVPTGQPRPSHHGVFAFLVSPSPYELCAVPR
N-terminal Xaa-Pro-Lys N-methyltransferase 1 (Homo sapiens), sequence (Q9BV86 whole entry, looked up): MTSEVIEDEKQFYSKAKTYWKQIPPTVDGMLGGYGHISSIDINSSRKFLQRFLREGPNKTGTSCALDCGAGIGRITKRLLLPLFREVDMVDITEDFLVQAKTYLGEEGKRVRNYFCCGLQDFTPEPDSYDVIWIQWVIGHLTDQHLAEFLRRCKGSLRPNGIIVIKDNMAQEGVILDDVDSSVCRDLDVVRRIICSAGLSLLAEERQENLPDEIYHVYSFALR

C=CCC1([C@H](C)CCC)C(=O)NC(=O)NC1=O
inactive: Potency [1]

CNC(C)(C)Cc1ccccc1
inactive: Potency [1] | Potency [2] | Potency [3] | Potency [4] | Potency [5] | Potency [6]

COc1ccc2c(c1OC)C(=O)O[C@H]2[C@@H]1c2cc3c(cc2CCN1C)OCO3
inactive: Potency [2] | Potency [3] | outcome (Papain (Carica papaya)) | Potency [4] | Potency [5] | outcome [7] | Potency [6]
active: Potency [1] 4.9 µM

NC(=O)c1cc([N+](=O)[O-])cc([N+](=O)[O-])c1
active: Potency [8] 9.65 µM
-10.7%: activity change, negative = inhibition [3]
inactive: Potency [1] | Potency [2] | Potency [4] | Potency [5] | Potency [6]

CC(C)NC(C)C
inactive: Potency [1] | Potency [2] | Potency [3] | Potency [4] | Potency [5] | Potency [6]

CCCCCCC(=O)CCCCCC/C=C/C[C@@H](O)[C@H](O)[C@@](N)(CO)C(=O)O
inactive: Potency [9] | Potency [1] | Potency [4] | Potency [5]

COP(=S)(OC)Oc1cc(Cl)c(Cl)cc1Cl
inactive: Potency [2] | Potency [3] | Potency [4] | Potency [5] | Potency [6]
active: Potency [1] 6.92 µM

O=C(Nc1ccc(Br)cc1)c1cc(Br)cc(Br)c1O
inactive: Potency [2] | Potency [3] | Potency [4] | Potency [5]
active: Potency [1] 3.47 µM

O=C(O)c1ccc(=O)[nH]c1
inactive: Potency [9] | Potency [1] | Potency [4] | Potency [5]

NNc1ccccc1
inactive: Potency [1]

COc1cccc2c1C(=O)c1c(O)c3c(c(O)c1C2=O)C[C@@](O)(C(=O)CO)CC3OC1CC(N2CCOC(OC)C2)C(O)C(C)O1 (stereo partly specified)
inactive: Potency [9] | Potency [6]
active: Potency [1] 3.47 µM | Potency [4] 0.0047 µM | Potency [5] 0.0033 µM

C[C@]12CCC(=O)C=C1CC[C@@H]1[C@@H]2CC[C@]2(C)C(=O)CC[C@@H]12
inactive: Potency [8] | Potency [1] | Potency [2] | Potency [3] | Potency [6]

c1ccc(N2CCNCC2)cc1
inactive: Potency [9] | Potency [1] | Potency [4] | Potency [5]

CC(=O)OCC1=C(C(=O)O)N2C(=O)[C@@H](N)[C@H]2SC1
inactive: Potency [1] | Potency [4] | Potency [5]
active: Potency [9] 5.35 µM | Potency [6] 12.8 µM

CCC1(CC)C(=O)C=CNC1=O
inactive: Potency [9] | Potency [4] | Potency [5]

C#C[C@]1(O)CC[C@H]2[C@@H]3CCC4=CC(=O)CC[C@]4(C)[C@H]3CC[C@@]21C
inactive: Potency [1]

O=[N+]([O-])O[C@H]1CO[C@H]2[C@@H]1OC[C@H]2O[N+](=O)[O-]
-33.3%: activity change, negative = inhibition [3]
inactive: Potency [8] | Potency [1] | Potency [2] | Potency [4] | Potency [5] | Potency [6]

C[C@@H]1CC2=CC(=O)CC[C@@H]2[C@H]2CC[C@@]3(C)[C@@H](CC[C@]3(C)O)[C@@H]21
inactive: Potency [9] | Potency [1] | Potency [6]

C[C@H](N)C(=O)c1ccccc1
active: Potency [9] 42.2 µM
inactive: outcome [10] | Potency [4] | Potency [5]

CC1(C)C(C=C(Cl)Cl)C1C(=O)OC(C#N)c1cccc(Oc2ccccc2)c1 (stereo unspecified)
inactive: Potency [9] | Potency [4] | Potency [5]

CCC(C)(C)c1ccc(O)cc1
inactive: Potency [9] | Potency [4]

O=P1(N(CCCl)CCCl)NCCCO1 (stereo unspecified)
inactive: Potency [8] | Potency [1] | Potency [2] | Potency [3] | outcome (Papain (Carica papaya)) | Potency [4] | Potency [5] | outcome [7] | Potency [6]

Clc1ccc(C(c2ccc(Cl)cc2)C(Cl)(Cl)Cl)cc1
inactive: Potency [2] | Potency [4] | Potency [5] | Potency [6]
2.18%: activity change, negative = inhibition [3]
active: Potency [1] 2.19 µM

C=CCC1(C(C)CC)C(=O)NC(=O)NC1=O (stereo unspecified)
-17.9%: activity change, negative = inhibition [3]
inactive: Potency [1] | Potency [2] | Potency [4] | Potency [5] | Potency [6]

COc1cccc([C@@]2(O)CCCC[C@@H]2CN(C)C)c1
inactive: Potency [8] | Potency [1] | Potency [4] | Potency [5]

CN1C(=O)COc2c(C(=O)NC3CN4CCC3CC4)cc(Cl)cc21 (stereo unspecified)
-14.3%: activity change, negative = inhibition [3]
inactive: Potency [1] | Potency [2] | Potency [4] | Potency [5] | Potency [6]

CC(NC(C)(C)C)C(=O)c1cccc(Cl)c1 (stereo unspecified)
-12.4%: activity change, negative = inhibition [3]
inactive: Potency [1] | Potency [2] | Potency [3] | outcome (Papain (Carica papaya)) | Potency [4] | Potency [5] | outcome [7] | Potency [6]

C[C@@H](N)[C@@H](O)c1ccccc1
inactive: Potency [1] | Potency [2] | Potency [3] | Potency [4] | Potency [5]

Cc1ncsc1CCCl
-22.5%: activity change, negative = inhibition [3]
inactive: Potency [1] | Potency [2] | outcome (Papain (Carica papaya)) | Potency [4] | Potency [5] | outcome [7] | Potency [6]

CN1C(=O)CCS(=O)(=O)C1c1ccc(Cl)cc1 (stereo unspecified)
-18.3% and 4.93%: activity change, negative = inhibition [3]
inactive: Potency [1] | Potency [2] | outcome (Papain (Carica papaya)) | Potency [4] | Potency [5] | outcome [7] | Potency [6]

CN1CCC(O)(c2ccc(F)cc2)C(C(=O)c2ccc(F)cc2)C1 (stereo unspecified)
inactive: Potency [1] | Potency [4] | Potency [5]

O=C(O)CCCc1ccc(N(CCCl)CCCl)cc1
inactive: Potency [1] | Potency [2] | Potency [4] | Potency [5] | Potency [6]

CN(C)CCc1c[nH]c2cccc(OP(=O)(O)O)c12
inactive: Potency [1] | Potency [4] | Potency [5]

NC(=O)CS(=O)C(c1ccccc1)c1ccccc1 (stereo unspecified)
inactive: Potency [1] | Potency [4] | Potency [5]

CCN[C@@H](C)Cc1cccc(C(F)(F)F)c1
inactive: Potency [1] | Potency [4] | Potency [5]

CN1CC[C@]23c4c5ccc(O)c4O[C@H]2[C@@H](O)CC[C@H]3[C@H]1C5
inactive: Potency [1] | Potency [4] | Potency [5]

From PubChem BioAssay (NCATS)
